# Measurements reported in PubChem BioAssay (NCI).
# The panel holds about 79,000 compounds, 15% with a hit somewhere; the sample as a whole holds those more often. Unmarked numbers belong to inactive results. Calls of active or inactive are those of the source. No stated cut-off is given here; in the data, active means growth inhibition above about 70%; inactive means the rest.
# Legend:
# [1] = NCI Yeast Anticancer Drug Screen. Data for the mec2-1 strain (AID 157); conditions: S. cerevisiae mec2-1 strain, stronger effect = higher value
# Method in brief: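 Test agents were screened against the mec2-1 yeast strain, with defined DNA repair or cell cycle alteration. Growth was scored as inhibition against vehicle-only controls.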
# [2] = NCI Yeast Anticancer Drug Screen. Data for the rad14 strain (AID 159);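 further: 0% = growth of vehicle-treated control cultures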; conditions: S. cerevisiae rad14 strain growth inhibition, stronger effect = higher value
# Method in brief: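 Readout: yeast growth inhibition, referenced to vehicle-only cultures. Strain bears a defined alteration in DNA damage repair.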
# [3] = NCI Yeast Anticancer Drug Screen. Data for the sgs1 mgt1 strain (AID 161);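 further: 0% = growth of cultures given vehicle only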; conditions: S. cerevisiae sgs1 mgt1 strain, stronger effect = higher value
# Method in brief: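 Mutant yeast exposed to compound; growth scored against vehicle-only wells.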
# [4] = NCI Yeast Anticancer Drug Screen. Data for the CLN2oe strain (AID 163);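 further: 0% = growth of vehicle-only control cultures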; conditions: S. cerevisiae CLN2oe strain, stronger effect = higher value
# Method in brief: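 Here, growth inhibition in a cell-cycle-altered yeast strain after compound exposure was quantified against vehicle control growth.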
# [5] = NCI Yeast Anticancer Drug Screen. Data for the cln2 rad14 strain (AID 165);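 further: 0% = growth equal to vehicle treated cultures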; conditions: S. cerevisiae cln2 rad14 strain, stronger effect = higher value
# Method in brief: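 Growth of compound-exposed yeast (cln2 rad14 genotype) measured and expressed as inhibition relative to vehicle.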
# [6] = NCI Yeast Anticancer Drug Screen. Data for the bub3 strain (AID 167); conditions: S. cerevisiae bub3 mutant strain, stronger effect = higher value
# Method in brief: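 Part of a panel of yeast mutants defective in DNA damage repair or cell cycle regulation. Each strain is grown with compound, and inhibition is calculated relative to solvent-treated cultures.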
# [7] = NCI Yeast Anticancer Drug Screen. Data for the wt2 strain (AID 169);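 further: 0% = growth of vehicle-treated yeast cultures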; conditions: S. cerevisiae wt2 strain growth inhibition, stronger effect = higher value
# Method in brief: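 Genetically defined yeast strains from a DNA-repair/cell-cycle panel were used. Compound-exposed yeast growth was measured, and the inhibition was calculated relative to vehicle treatment.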
# [8] = NCI Yeast Anticancer Drug Screen. Data for the mlh1 strain (AID 171);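 further: 0% = growth of vehicle-treated control cultures of the same strain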; conditions: S. cerevisiae mlh1 strain growth inhibition, stronger effect = higher value
# Method in brief: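 Here the genetically defined yeast mutant is grown with each compound, and the extent to which its growth falls below that of vehicle-exposed cells is reported.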
# [9] = NCI Yeast Anticancer Drug Screen. Data for the sgs1 strain (AID 173);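 further: 0% = growth of vehicle-only control cultures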; conditions: S. cerevisiae sgs1 mutant, stronger effect = higher value
# Method in brief: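 Relative growth inhibition, referenced to vehicle, was determined in a yeast strain with a defined alteration affecting DNA damage repair or cell cycle control after compound exposure.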
# [10] = NCI Yeast Anticancer Drug Screen. Data for the mlh1 rad18 strain (AID 175); conditions: S. cerevisiae mlh1 rad18 strain growth inhibition, stronger effect = higher value
# Method in brief: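 In this whole-cell yeast screen, a strain with altered DNA damage repair is challenged with compound, and its growth is measured against matched vehicle-treated controls.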
# [11] = NCI Yeast Anticancer Drug Screen. Data for the rad18 strain (AID 177); conditions: S. cerevisiae rad18 mutant growth inhibition, stronger effect = higher value
# Method in brief: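 Screen uses a yeast strain with a defined lesion in DNA damage repair; compound effect is read as loss of growth compared to untreated vehicle cultures.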
# [12] = NCI Yeast Anticancer Drug Screen. Data for the rad52 strain (AID 147);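 further: 0% = growth of vehicle-treated control cultures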; conditions: S. cerevisiae rad52 mutant growth inhibition, stronger effect = higher value
# Method in brief: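 Measured: yeast growth inhibition. System: strain with a defined DNA damage repair alteration. Reference: vehicle-treated control cultures.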
# [13] = NCI Yeast Anticancer Drug Screen. Data for the wt1 strain (AID 149);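 further: 0% = growth of vehicle-treated wt1 cultures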; conditions: S. cerevisiae wt1 strain (SPY 50644) growth inhibition, stronger effect = higher value
# Method in brief: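 The wt1 strain was treated with compounds, and growth was compared with vehicle-treated cultures to give inhibition.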
# [14] = NCI Yeast Anticancer Drug Screen. Data for the rad50EPP+ strain (AID 151);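 further: 0% = growth of vehicle-treated control cultures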; conditions: S. cerevisiae rad50 mutant strain, stronger effect = higher value
# Method in brief: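 One strain with a rad50 alteration (rad50EPP+) was compound-treated, its growth then compared to that of vehicle controls.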
# [15] = NCI Yeast Anticancer Drug Screen. Data for the mgt1 strain (AID 153); conditions: S. cerevisiae mgt1 mutant growth inhibition, stronger effect = higher value
# Method in brief: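 After exposure of the mgt1 yeast mutant to compound, growth was measured and reported as inhibition compared with vehicle controls.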
# [16] = NCI Yeast Anticancer Drug Screen. Data for the rad50 strain (AID 155);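 further: 0% = growth of vehicle-only cultures of the same strain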; conditions: S. cerevisiae rad50 strain growth inhibition, stronger effect = higher value
# Method in brief: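 Cells are treated with compound, grown, and their growth is then scored against vehicle-only cultures of the same repair-deficient yeast strain.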
# [17] = at 5.0 µM (retest, dose inferred, filed as 0.5)
# [18] = at 50.0 µM (retest, dose inferred, filed as 5.0)
smiles,measurement,setting,value
NC(N)=N/N=C/c1cc(Cl)cc(Cl)c1O,growth inhibition,[1]; [17],73% (active)
same,growth inhibition,[1]; at 11.0 µM,-21%
same,growth inhibition,[1]; at 33.0 µM,23%
same,growth inhibition,[1]; [18],96% (active)
same,growth inhibition,[1]; at 50.0 µM,61.9%
same,growth inhibition,[1]; at 100.0 µM,98% (active)
same,growth inhibition,[2]; at 1.2 µM,-8%
same,growth inhibition,[2]; at 3.7 µM,1%
same,growth inhibition,[2]; at 11.0 µM,12%
same,growth inhibition,[2]; at 33.0 µM,72% (active)
same,growth inhibition,[2]; at 100.0 µM,98% (active)
same,growth inhibition,[3]; [17],4%
same,growth inhibition,[3]; [18],98% (active)
same,growth inhibition,[4]; at 1.2 µM,15%
same,growth inhibition,[4]; at 3.7 µM,23%
same,growth inhibition,[4]; at 11.0 µM,21%
same,growth inhibition,[4]; at 33.0 µM,33%
same,growth inhibition,[4]; at 100.0 µM,93% (active)
same,growth inhibition,[5]; [17],54%
same,growth inhibition,[5]; [18],93% (active)
same,growth inhibition,[6]; at 1.2 µM,-7%
same,growth inhibition,[6]; at 3.7 µM,-6%
same,growth inhibition,[6]; [17],46%
same,growth inhibition,[6]; at 11.0 µM,4%
same,growth inhibition,[6]; at 33.0 µM,49%
same,growth inhibition,[6]; [18],96% (active)
same,growth inhibition,[6]; at 100.0 µM,97% (active)
same,growth inhibition,[7]; at 1.2 µM,-49%
same,growth inhibition,[7]; at 3.7 µM,-40%
same,growth inhibition,[7]; at 11.0 µM,-30%
same,growth inhibition,[7]; at 33.0 µM,30%
same,growth inhibition,[7]; at 100.0 µM,97% (active)
same,growth inhibition,[8]; at 1.2 µM,12%
same,growth inhibition,[8]; at 3.7 µM,9%
same,growth inhibition,[8]; at 11.0 µM,21%
same,growth inhibition,[8]; at 33.0 µM,68%
same,growth inhibition,[8]; at 100.0 µM,98% (active)
same,growth inhibition,[9]; at 1.2 µM,-12%
same,growth inhibition,[9]; at 3.7 µM,-14%
same,growth inhibition,[9]; at 11.0 µM,-1%
same,growth inhibition,[9]; at 33.0 µM,37%
same,growth inhibition,[9]; at 100.0 µM,98% (active)
same,growth inhibition,[10]; [17],55%
same,growth inhibition,[10]; [18],97% (active)
same,growth inhibition,[10]; at 50.0 µM,58.2%
same,growth inhibition,[11]; at 1.2 µM,-8%
same,growth inhibition,[11]; at 3.7 µM,-11%
same,growth inhibition,[11]; at 11.0 µM,-6%
same,growth inhibition,[11]; at 33.0 µM,49%
same,growth inhibition,[11]; at 100.0 µM,95% (active)
CC1=CCC(C(C)(C)c2ccc(O)cc2)CC1 (stereo not given),growth inhibition,[12]; at 1.2 µM,4%
same,growth inhibition,[12]; at 3.7 µM,-12%
same,growth inhibition,[12]; at 11.0 µM,-11%
same,growth inhibition,[12]; at 33.0 µM,96% (active)
same,growth inhibition,[12]; at 100.0 µM,97% (active)
same,growth inhibition,[13]; at 1.2 µM,-16%
same,growth inhibition,[13]; at 3.7 µM,-18%
same,growth inhibition,[13]; at 11.0 µM,-39%
same,growth inhibition,[13]; at 33.0 µM,97% (active)
same,growth inhibition,[13]; at 100.0 µM,98% (active)
same,growth inhibition,[14]; at 1.2 µM,-10%
same,growth inhibition,[14]; at 3.7 µM,-4%
same,growth inhibition,[14]; at 11.0 µM,-25%
same,growth inhibition,[14]; at 33.0 µM,27%
same,growth inhibition,[14]; at 100.0 µM,78% (active)
same,growth inhibition,[15]; at 1.2 µM,35%
same,growth inhibition,[15]; at 3.7 µM,10%
same,growth inhibition,[15]; at 11.0 µM,-23%
same,growth inhibition,[15]; at 33.0 µM,97% (active)
same,growth inhibition,[15]; at 100.0 µM,97% (active)
same,growth inhibition,[16]; at 1.2 µM,-6%
same,growth inhibition,[16]; at 3.7 µM,-8%
same,growth inhibition,[16]; [17],35%
same,growth inhibition,[16]; at 11.0 µM,-26%
same,growth inhibition,[16]; at 33.0 µM,96% (active)
same,growth inhibition,[16]; [18],65%
same,growth inhibition,[16]; at 50.0 µM,91.8% (active)
same,growth inhibition,[16]; at 100.0 µM,97% (active)
same,growth inhibition,[1]; at 1.2 µM,-20%
same,growth inhibition,[1]; at 3.7 µM,-19%
same,growth inhibition,[1]; [17],52%
same,growth inhibition,[1]; at 11.0 µM,-40%
same,growth inhibition,[1]; at 33.0 µM,93% (active)
same,growth inhibition,[1]; [18],73% (active)
same,growth inhibition,[1]; at 50.0 µM,93.5% (active)
same,growth inhibition,[1]; at 100.0 µM,98% (active)
same,growth inhibition,[2]; at 1.2 µM,-8%
same,growth inhibition,[2]; at 3.7 µM,-18%
same,growth inhibition,[2]; at 11.0 µM,-39%
same,growth inhibition,[2]; at 33.0 µM,97% (active)
same,growth inhibition,[2]; at 100.0 µM,98% (active)
same,growth inhibition,[3]; [17],7%
same,growth inhibition,[3]; [18],97% (active)
same,growth inhibition,[4]; at 1.2 µM,15%
same,growth inhibition,[4]; at 3.7 µM,19%
same,growth inhibition,[4]; at 11.0 µM,-17%
same,growth inhibition,[4]; at 33.0 µM,97% (active)
same,growth inhibition,[4]; at 100.0 µM,97% (active)
same,growth inhibition,[5]; [17],37%
same,growth inhibition,[5]; [18],98% (active)
same,growth inhibition,[6]; at 1.2 µM,7%
same,growth inhibition,[6]; at 3.7 µM,4%
same,growth inhibition,[6]; [17],39%
same,growth inhibition,[6]; at 11.0 µM,-4%
same,growth inhibition,[6]; at 33.0 µM,96% (active)
same,growth inhibition,[6]; [18],97% (active)
same,growth inhibition,[6]; at 100.0 µM,97% (active)
same,growth inhibition,[7]; at 1.2 µM,-41%
same,growth inhibition,[7]; at 3.7 µM,-24%
same,growth inhibition,[7]; at 11.0 µM,-44%
same,growth inhibition,[7]; at 33.0 µM,93% (active)
same,growth inhibition,[7]; at 100.0 µM,97% (active)
same,growth inhibition,[8]; at 1.2 µM,10%
same,growth inhibition,[8]; at 3.7 µM,9%
same,growth inhibition,[8]; at 11.0 µM,-10%
same,growth inhibition,[8]; at 33.0 µM,96% (active)
same,growth inhibition,[8]; at 100.0 µM,98% (active)
same,growth inhibition,[9]; at 1.2 µM,2%
same,growth inhibition,[9]; at 3.7 µM,-17%
same,growth inhibition,[9]; at 11.0 µM,-28%
same,growth inhibition,[9]; at 33.0 µM,96% (active)
same,growth inhibition,[9]; at 100.0 µM,97% (active)
same,growth inhibition,[10]; [17],32%
same,growth inhibition,[10]; [18],63%
same,growth inhibition,[10]; at 50.0 µM,91.8% (active)
same,growth inhibition,[11]; at 1.2 µM,-6%
same,growth inhibition,[11]; at 3.7 µM,-7%
same,growth inhibition,[11]; at 11.0 µM,-5%
same,growth inhibition,[11]; at 33.0 µM,96% (active)
same,growth inhibition,[11]; at 100.0 µM,97% (active)
